DT40 TDP1 CPT: growth inhibition of DT40 Tdp1-/-;hTDP1 cells with camptothecin (screen for TDP1 inhibitors); chicken DT40 Tdp1-/-;hTDP1 cells + 20 nM CPT, ATP luminescence, 48 h; Potency, µM (highest dose often 46.2 µM), without a hit: at the top dose activity change, negative = growth inhibition, most hits filed as inhibitors; actives 12% (n = 420,000); AID 686979; further: potency means the concentration at half of the fitted maximal effect; on the % scale 0 is the no-effect control and ±100 the full control effect; nearly all actives have a fitted effect of over 55% in size
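Chicken DT40 Tdp1-/- cells stably complemented with human TDP1 were seeded at 400 cells/well in medium containing 20 nM camptothecin, exposed to pin-transferred compounds, and grown at 37 °C for at least 48 hr. Viability was read as ATP luminescence.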
IL1B secr inh: inhibitors of inflammasome signaling (IL-1 beta secretion) | THP-1 LPS/ATP IL-1B secretion, AlphaLISA, 16 h; hits give low values | activity change, % at 57.5 µM | actives 4.7% (n = 360,000); in the data active means activity change below about -50%; inconclusive means mostly about -30% to -49%; further: on the % scale 0 is the no-effect control and ±100 the full control effect
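THP-1 cells pretreated 1 hr with compounds (up to 57.5 uM final), then stimulated with LPS (250 ng/mL final) plus ATP (1.25 mM final); secreted IL-1B measured by AlphaLISA after 16 hr, decreased signal indicating inhibition.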
TGFb inhibitor: blocks TGF-b signaling | Potency, µM (series often up to 46.1 µM), inactives show at the highest dose activity, negative = inhibition, most hits filed as inhibitors | AID 588855 | actives 1.2% (n = 410,000) | HepG2 CAGA-GFP TGF-b/SMAD3 reporter, GFP fluorescence, 18 h; TGF-beta stimulated, 500 pg/mL final; further: potency means the concentration at half of the fitted maximal effect; on the % scale 0 is the no-effect control and ±100 the full control effect; nearly all actives have a fitted effect of over 65% in size
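First, reporter cells (HEPG2 CAGA-GFP) rested 2 h at 37 degrees C. Next, compounds were pinned in and TGF-beta added to 500 pg/mL final. After 18 h, GFP was imaged per cell and summed per well.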
DT40 TDP1 no CPT: qHTS for Inhibitors of human tyrosyl-DNA phosphodiesterase 1 (TDP1): qHTS in cells in absence of CPT; AID 686978, 2013; DT40 Tdp1-/- hTDP1 cells, no CPT, ATP luminescence, 48 h; Potency, µM (doses to about 46.2 µM), without a hit: top-dose activity change, negative = growth inhibition, usual class: inhibitors; actives 15% (n = 420,000); further: potency means the concentration at half of the fitted maximal effect; on the % scale 0 is the no-effect control and ±100 the full control effect; nearly all actives have a fitted effect of over 55% in size
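Growth of hTDP1-complemented DT40 Tdp1-knockout cells is measured by ATP luminescence after at least 48 hr compound exposure at 37 °C, with DMSO substituting for the 20 nM CPT used in the parallel screen.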
HepG2 tox: HepG2 cytotoxicity, counter-screen for TGF-b inhibitors; actives 0.76% (n = 410,000); HepG2 CAGA-GFP viability, ATP luminescence, 18 h; Potency, µM (highest dose often 46.1 µM), without a hit: at the top dose activity change, negative = cytotoxicity, actives largely listed as cytotoxic; AID 588856; further: potency means the concentration at half of the fitted maximal effect
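HepG2 CAGA-GFP cells (1000/well, DMEM with 1% FBS) received compound, then TGF-beta at 500 pg/mL final, and were incubated 18 hours at 37 degrees C. Viability was read by CellTiter-Glo luminescence. Media-only wells were set as complete cell-killing and DMSO as no toxicity.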
TDP1 inh: blocks human tyrosyl-DNA phosphodiesterase 1; recombinant TDP1, AlphaScreen DNA substrate cleavage; actives 0.28% (n = 350,000); Potency, µM (doses to about 130 µM), for inactives: top-dose activity change, negative = inhibition, most hits filed as inhibitors; further: potency means the concentration at half of the fitted maximal effect; on the % scale 0 is the no-effect control and ±100 the full control effect; nearly all actives have a fitted effect of over 40% in size
Target sequence (Q9NUW8 whole entry, looked up): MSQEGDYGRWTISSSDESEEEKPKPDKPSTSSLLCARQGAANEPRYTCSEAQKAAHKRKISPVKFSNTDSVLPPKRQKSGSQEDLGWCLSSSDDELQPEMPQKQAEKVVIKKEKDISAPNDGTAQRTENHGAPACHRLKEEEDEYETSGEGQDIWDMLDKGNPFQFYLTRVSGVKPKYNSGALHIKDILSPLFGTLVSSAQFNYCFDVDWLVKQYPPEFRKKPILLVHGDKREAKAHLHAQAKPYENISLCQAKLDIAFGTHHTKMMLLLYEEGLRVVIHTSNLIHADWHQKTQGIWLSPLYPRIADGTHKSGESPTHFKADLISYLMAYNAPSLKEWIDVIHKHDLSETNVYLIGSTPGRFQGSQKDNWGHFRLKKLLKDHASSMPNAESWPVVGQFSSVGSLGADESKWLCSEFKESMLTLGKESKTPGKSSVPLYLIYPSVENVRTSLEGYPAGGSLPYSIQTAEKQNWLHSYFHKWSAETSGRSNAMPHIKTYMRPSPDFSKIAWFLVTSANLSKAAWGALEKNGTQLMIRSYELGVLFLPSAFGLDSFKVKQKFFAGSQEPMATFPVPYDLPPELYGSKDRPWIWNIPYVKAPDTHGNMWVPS
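Signal: AlphaScreen proximity between streptavidin donor and anti-FITC acceptor beads on intact substrate. Reaction: Tdp1 1 nM, substrate 15 nM final, 5 min RT after 15 min compound preincubation.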
The depositor's hits bear a star; ? = inconclusive; . = no result shown; [ ] = another dose, or the depositor's remark. An excerpt weighted towards active compounds, which were near 19% of everything screened. Unless noted, the call rests on the fitted dose curve; in most records, active means well fitted curve in the direction sought with a large enough effect; inconclusive means small, poorly fitted or top-dose-only effect, or another doubt; inactive means no such curve, though single readings can be large; an effect the other way counts as inactive or inconclusive.

SMILES	DT40 TDP1 CPT	IL1B secr inh	TGFb inhibitor	DT40 TDP1 no CPT	HepG2 tox	TDP1 inh
CCc1nc2ccc(C(=O)Nc3ccc4c(c3)OCC(=O)N4)cn2c1N(C)C(=O)Cc1ccccc1	-14.7%	-21.6	13.1%	-25.1%	0.3%	.
C(=N\N1CCN(C2c3ccccc3-c3ccccc32)CC1)/c1ccccn1	20.6µM*	-13.9	-0.9%	16.4µM*	-19.0%	6.2%
O[C@@H]1C[C@H](c2ccc(Cl)cc2)N(CC2CCCCC2)C[C@H]1n1cc(C2CC2)nn1	?	7.9	4.4%	?	-3.9%	.
Cc1ccc(-n2cc(CNCCc3ncc(C)[nH]3)c(-c3ccc(F)cc3)n2)cc1	16.4µM*	-82.1*	?	?	-101.9%	0.0%
COc1ccccc1/C=C/C(=O)OCCCN(C)C	7.1%	27.2	-0.7%	3.0%	-44.7%	-5.1%
COc1ccc(CCNC(=O)/C=C/c2cc(OC)c(OC)c(OC)c2)cc1OC	-27.6%	-0.2	12.3%	?	-2.9%	2.6%
O=C(c1cc(COc2ccc3ncccc3c2)on1)N1CCCC1	7.31µM*	10.6	15.7%	6.51µM*	-17.1%	2.7%
C#C[C@]1(O)CC[C@H]2[C@H]3CCc4cc(O)ccc4[C@@H]3CC[C@@]21C	.	.	.	.	.	12.8%
CC(C)c1c(C(=O)NCc2ccccn2)cnn1-c1nccc(-c2ccccc2F)n1	?	.	.	-24.6%	.	.
NC(=O)c1nsc(C(=O)N(Cc2ccco2)C(C(=O)NC2CCCC2)c2ccc(O)cc2)c1N (configuration not stated)	-29.0%	-0.6	?	?	-8.0%	9.9%
CC(=O)c1ccc(N2CCN(C(=O)c3ccc(S(=O)(=O)NCc4ccco4)cc3)CC2)cc1	20.6µM*	-27.5	-20.4%	16.4µM*	-5.2%	3.0%
COCc1[nH]nc2c1C(c1sccc1C)C(C#N)=C(N)O2 (configuration not stated)	-15.2%	-81.3*	-6.5%	?	-11.6%	-1.0%
O=c1oc(-c2ccc(F)cc2)nc2ccsc12	-2.3%	51.8	-22.2%	-20.6%	-12.6%	-2.3%
CS(=O)(=O)NCC(c1ccco1)N1CCN(c2ccccc2)CC1 (configuration not stated)	-12.0%	.	-18.0%	-15.6%	-1.5%	2.6%
CCCc1cc(C(=O)Nc2cccnc2)no1	9.2µM*	-3.1	6.9%	-5.2%	-11.3%	0.0%
O=C(Nc1cccnc1)c1cccc([N+](=O)[O-])c1	8.1%	-5.8	18.8%	5.5%	-2.3%	.
O=C1OC[C@@H]2CCCN2C(=O)[C@@H](CC(=O)N(CCO)Cc2ccccc2)C/C=C\C[C@@H]1Cc1ccc(F)cc1	23.1µM*	?	-4.4%	?	-13.7%	-3.6%
CCOC(=O)c1c(NC(=O)C2=COCCO2)sc2c1CCN(C(=O)OC)C2	?	-25.8	0.0%	18.4µM*	2.0%	.
CCOC(=O)Nc1cccc(OCC(=O)Nc2ccc3c(c2)CCC3)c1	?	10.8	?	23.1µM*	-47.4%	0.4%
CN(C)c1ccc(C=Nc2ccc(/C=C3\C=Cc4ccccc43)cc2)cc1	-28.6%	.	1.2%	?	-25.4%	.
O=C(NCc1ccc(Cl)cc1)C1CCN(S(=O)(=O)Cc2ccccc2)CC1	-15.7%	.	-3.7%	-1.4%	-0.1%	0.0%
O=C(NCCN1CCOCC1)c1cc(-c2ccc(F)cc2)nc2ccccc12	6.7%	-3.7	11.7%	?	-2.4%	.
CC/C(C)=N\Nc1nc(-c2cc3cc(OC)ccc3oc2=O)cs1	?	-5.5	-0.9%	18.4µM*	-34.9%	.
c1ccc(C[C@H]2CNCCN2CC2CCCCC2)cc1	?	-23.5	5.8%	16.4µM*	-10.7%	-6.5%
O=C(CCl)Nc1ccccc1Sc1ccccc1	?	?	-2.3%	?	-22.6%	-1.8%
SMILES	DT40 TDP1 CPT	IL1B secr inh	TGFb inhibitor	DT40 TDP1 no CPT	HepG2 tox	TDP1 inh
COc1cc2c(cc1NC(=O)c1cc(-c3ccccn3)nc3ccccc13)oc1ccccc12	20.6µM*	13.0	8.6%	20.6µM*	3.3%	5.5%
CC(C)c1ccc(NC(=O)C2CCN(C(=O)c3ccc(F)cc3)CC2)cc1	?	.	?	8.2µM*	-19.6%	.
CC(C)(CO)NCc1ccc(Br)cc1	20.6µM*	-4.5	7.2%	?	-21.9%	5.5%
CC(C)CC(=O)Nc1ccccc1N1CCN(c2ccc(F)cc2)CC1	18.4µM*	0.0	-9.4%	?	-0.5%	3.7%
O=C(O)CC(Cc1ccccc1)(C(=O)O)c1ccccc1 (configuration not stated)	-13.3%	0.0	15.0%	-1.6%	15.7%	5.6%
CC(C)(C)c1ccc(C(=O)CSc2nc3ccccc3c(=O)[nH]2)cc1	2.82µM*	27.2	-7.5%	2.82µM*	-0.7%	-6.1%
CCOC(=O)CCNC(=O)N1CCCC(N(C)CCc2ccccc2)C1 (configuration not stated)	6.9%	0.0	-0.3%	18.9%	1.1%	.
NC(=O)N1N=C2/C(=C/c3ccccc3)CCCC2C1c1ccccc1 (configuration not stated)	-20.0%	-57.3*	?	?	-23.2%	9.9%
c1ccc(NNC2=NCCCCC2)cc1	-16.7%	-10.7	1.8%	-40.6%	-37.3%	.
O=C(c1cnc(N2CCOCC2)c2ccccc12)N1CCN(c2ccc(F)cc2)CC1	14.6µM*	.	-20.9%	?	-3.6%	-1.1%
COc1ccc(C(=O)CSc2nc(C(C)(C)C)nc3ccccc23)cc1	?	4.0	20µM*	20.6µM*	-31.2%	0.0%
CC(C)c1ccccc1NC(=O)Nc1nc(C(N)Cc2ccc(C(F)(F)F)cc2)cs1 (configuration not stated)	13µM*	-18.3	11.2µM*	23.1µM*	8.91µM*	.
COc1cccc(C(=O)NCC2Cc3cccc(-c4nc(C)cnc4C)c3O2)c1OC (configuration not stated)	17.1%[9.04 µM]	.	.	?	.	.
Cc1nn(-c2ccccc2)c(C)c1C(=O)OC(C)C(=O)NC1CCCCC1C (configuration not stated)	13µM*	22.8	-29.4%	20.6µM*	-35.8%	-4.8%
